About 79,000 compounds went through this panel and 15% of them were active in at least one assay; those are over-represented in the sample as a whole. Unmarked numbers belong to inactive results. The source made the active and inactive calls. Cut-off read from the data, not from the text of the source: active = growth inhibition above about 70%; inactive = the rest.
Key:
[1] = NCI Yeast Anticancer Drug Screen. Data for the rad50 strain (AID 155);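 note: 0% = growth of vehicle-only cultures of the same strain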; details: S. cerevisiae rad50 strain growth inhibition; at 50.0 µM; hits give high values
In short: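 DNA repair mutant yeast, compound exposure, growth read-out; inhibition is taken relative to vehicle.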

[2] = NCI Yeast Anticancer Drug Screen. Data for the mec2-1 strain (AID 157); details: S. cerevisiae mec2-1 strain, at 50.0 µM, hits give high values
In short: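 Yeast mec2-1 mutant treated with compound. Readout: growth inhibition vs vehicle controls.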

[3] = NCI Yeast Anticancer Drug Screen. Data for the sgs1 mgt1 strain (AID 161);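 note: 0% = growth of cultures given vehicle only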; details: S. cerevisiae sgs1 mgt1 strain, at 50.0 µM, hits give high values
In short: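 Genetically altered yeast, compound exposure, growth inhibition relative to vehicle.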

[4] = NCI Yeast Anticancer Drug Screen. Data for the cln2 rad14 strain (AID 165);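 note: 0% = growth equal to vehicle treated cultures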; details: S. cerevisiae cln2 rad14 strain, at 50.0 µM, hits give high values
In short: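 cln2 rad14 yeast strain; compound exposure; growth inhibition read vs vehicle controls.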

[5] = NCI Yeast Anticancer Drug Screen. Data for the bub3 strain (AID 167); details: S. cerevisiae bub3 mutant strain, at 50.0 µM, hits give high values
In short: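 In this screen, a yeast mutant lacking normal mitotic checkpoint function is challenged with compound. Relative growth versus vehicle gives the inhibition value.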

[6] = NCI Yeast Anticancer Drug Screen. Data for the mlh1 rad18 strain (AID 175); details: S. cerevisiae mlh1 rad18 strain growth inhibition; at 50.0 µM; hits give high values
In short: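 Yeast w/ defined DNA-repair lesions; compound exposure; growth vs vehicle controls → % inhibition.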

Row | Compound | growth inhibition [1] | growth inhibition [2] | growth inhibition [3] | growth inhibition [4] | growth inhibition [5] | growth inhibition [6]
1 | CCC(=O)C(OC(C)=O)C(OC(C)=O)C(OC(C)=O)C(COC(C)=O)OC(C)=O (configuration not stated) | -1.95% | -1.15% | -8.1% | 27.8% | -3.95% | 13.8%
2 | O=C(NNc1ccccc1)C1C2CC3OC(=O)C1C3C2 (configuration not stated) | 54% | 82.1% (active) | 77.6% (active) | 52.4% | 79.8% (active) | 68.5%
3 | CC1c2ccc3ccccc3c2C(=O)c2cccc(Cl)c21 (configuration not stated) | 0.45% | 31.9% | 14.7% | -42.6% | -5.65% | -1.65%
4 | COc1nc(Cl)cc2nc(Cl)cn12 | 3.4% | 9.35% | -3.65% | 9.55% | -11.8% | 2.55%
5 | Cc1ccc(-n2[nH]nc(C#N)c2=O)cc1 | -6.75% | -20.6% | -23.9% | -1.25% | -27.1% | 5.65%
6 | CCOc1ccc(NC(=O)C(=O)C(/C(=N/N)C(=O)OC)c2nc3ccc([N+](=O)[O-])cc3[nH]c2=O)cc1 (configuration not stated) | 6.9% | -6% | 3.5% | 13.3% | 7% | 21.9%
7 | NS(=O)(=O)c1ccc2cc(S(N)(=O)=O)ccc2c1 | 19.1% | 13.5% | 22.4% | 15.5% | 23.1% | 25.8%
8 | O=c1c(Cc2ccccc2)coc2ccccc12 | 30.6% | 14.6% | 21.4% | -14.2% | 27.5% | -1.5%
9 | O=S(Cc1cc2c(cc1Br)OCO2)c1ccccc1 (configuration not stated) | -27% | -33.5% | -20% | -22.4% | -37.7% | -29.1%
10 | NNC(N)=Nc1cccc2ccccc12 | -2.9% | -7.5% | 0.35% | 15.7% | 11.4% | -18.6%
11 | CN(C)N=Nc1ccc(C(=O)NC(Cc2ccccc2)C(=O)O)cc1 (configuration not stated) | 1.45% | -4.1% | 3.2% | 0.55% | 3.3% | 6.45%
12 | COc1cc(C2c3cc4c(cc3OC(N3CCCCC3)C2C)OCO4)cc(OC)c1OC (configuration not stated) | -13.4% | -20.1% | -18.1% | 0.15% | -23.6% | -12.6%
13 | O=C(O)c1ccccc1[N+](=O)[O-] | -4.1% | 10.1% | -9.5% | 1.3% | -4.3% | 10.8%
14 | CSc1ccc(C(=O)C[n+]2cc3ccccc3cc2C)cc1 | -34.4% | -2.5% | -16.1% | -26.6% | 2.75% | 0.7%
15 | C=C[C@]1(O)CCC[C@]2(C)C(=O)CCC12C (some centres not stated) | -2.8% | -21.9% | -19.2% | 10.8% | -22.2% | -31.9%
16 | CC(=O)SCCCCl | -9.25% | 2.1% | 11.2% | -1.25% | 8.25% | -11.3%
17 | Cc1cccc(-n2c(CC#N)n[nH]c2=S)c1 | 21% | -21.8% | -0.4% | 3.15% | 5.2% | 5.45%
18 | NC(=S)N/N=C1\CCCC1C(O)(C(F)(F)Cl)C(F)(F)Cl (configuration not stated) | 65.3% | 17.6% | 56.1% | 35% | 29.9% | 62.5%
19 | CCCC1OCC=CCO1 | 3.75% | -23.6% | -21.1% | -1.45% | -33.5% | 20.4%

Row | Compound | growth inhibition [1] | growth inhibition [2] | growth inhibition [3] | growth inhibition [4] | growth inhibition [5] | growth inhibition [6]
20 | O=C(OC(C[n+]1ccccc1)c1ccccc1)c1ccccc1 (configuration not stated) | -0.55% | -0.9% | 4.5% | 14.5% | -6.4% | 34%
21 | NC(=O)c1ncn2c(=O)n(CCl)nnc12 | 57.4% | 81.6% (active) | 29.6% | 45.5% | 57.5% | 83.5% (active)
22 | CCCCC(=O)CCCC | 3.55% | -14% | -5.1% | -3.3% | -4.95% | 4.35%
23 | O=C(CC1C(=O)Nc2ccccc2S1=O)Nc1cccc(Cl)c1 (configuration not stated) | -32.2% | -31.1% | -4.5% | 18.2% | 10.1% | -25.2%
24 | CCc1cccc(CC)c1NC(=O)/C=C/C(=O)O | -12.6% | 3.45% | -4.75% | -46.6% | -4.2% | 4.1%
25 | CCOc1ccccc1/C=C1\NC(=O)NC1=O | -38.6% | -35% | -35% | -14.9% | 2.6% | -6.7%
26 | CC(Br)CNC(=O)c1ccc([N+](=O)[O-])cc1 (configuration not stated) | -0.65% | 17.3% | 3.6% | -4.35% | 9.75% | 13.3%
27 | N/N=C1/C=Cc2cccc3cccc1c23 | 19.3% | -37.2% | 15.3% | 30.2% | 16.2% | 38.4%
28 | Cc1ccc(NC(=O)c2ccc(C)c(N)c2)c(C)c1 | -16.2% | -21.2% | -15.8% | -9.7% | -25.1% | -5.7%
29 | C[N+]1(C)CCC(O)C(c2ccccc2)C1 (configuration not stated) | -8.9% | -0.45% | -3.5% | -22.5% | -8.1% | -0.7%
30 | CC(C)OP(=O)(OC(C)C)/C(N)=N/Nc1ccc([N+](=O)[O-])cc1 | 25.6% | -0.2% | -5.6% | 2.65% | -3.95% | -7.7%
31 | CN(C)Cc1cc(C=O)cc(CN(C)C)c1O | 10.3% | 4.6% | -29.2% | 13.4% | 10.7% | 5.8%
32 | CC1/C(=N\Nc2ccc([N+](=O)[O-])cc2[N+](=O)[O-])CCC2C1(C)CCC1C2(C)CCC2(C)C3CC(C)(C)CCC3(C)CCC12C (configuration not stated) | -5.8% | -9.1% | 9.8% | -16.6% | 13.2% | 6.25%
33 | Nc1nnnn1CCc1ccccc1 | 7.75% | 6.3% | -4% | -10.8% | 4.4% | 9.75%
34 | Cc1ccc(S(=O)(=O)C(CC(=O)O)c2ccccc2)cc1 (configuration not stated) | 0.35% | 0.15% | 6.15% | 4.15% | 1.7% | 4.2%
35 | Clc1ccc2sc3c(c2c1)CCNC3 | 2.8% | 0.1% | -6.75% | -31.4% | -26% | 13.6%
36 | O=C(CC(=O)c1ccc(Cl)s1)C(=O)NC1C2CC3CC(C2)CC1C3 (configuration not stated) | -15% | 15.9% | 7.9% | -26.6% | 12.2% | 3.55%
37 | NC(=O)c1cc(Cl)ccc1O | 14.5% | 12.5% | 18.4% | 3.1% | -4.05% | 11.6%
